Screening results (PubChem)
This is a sample that favours compounds with a hit; in the whole collection about 2.3% have one here.
SIRT5 inh – SIRT5 desuccinylase inhibitors, primary screen, biochemical, fluorescence imaging, single point, set 5; NAD-dependent protein deacylase sirtuin-5, mitochondrial (Homo sapiens), Q9NXA8; inhibition, % at 15 µM; Purified SirT5, succinyl-peptide AMC, trypsin-coupled fluorescence; AID 652115, 2013; 330,000 tested, 1.1% active; in the data active = inhibition above about 15%; inconclusive = no clear call, values can overlap the other calls
Target sequence (Q9NXA8 whole entry, looked up): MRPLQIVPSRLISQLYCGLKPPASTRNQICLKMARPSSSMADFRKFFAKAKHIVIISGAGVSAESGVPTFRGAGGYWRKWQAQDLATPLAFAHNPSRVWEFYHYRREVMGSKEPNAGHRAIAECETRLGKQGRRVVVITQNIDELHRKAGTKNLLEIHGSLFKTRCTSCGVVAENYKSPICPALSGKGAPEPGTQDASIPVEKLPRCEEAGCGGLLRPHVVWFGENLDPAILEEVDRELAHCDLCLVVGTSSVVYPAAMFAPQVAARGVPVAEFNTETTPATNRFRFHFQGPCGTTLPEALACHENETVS
DENV2 CPE rescue – inhibitors of DENV2 cytopathic effect, primary screen, cell-based, plate reader, single concentration | DENV2-infected cells, cytopathic effect rescue | CPE inhibition, % at 9.99 µM | 350,000 tested, 1.7% active | AID 651640, 2012; in the data active = CPE inhibition above about 20%, passing the limit was not always enough; inconclusive = no clear call, values can overlap the other calls; tested in BHK-21 cells
PDI inh – inhibitors of human PDI, primary screen, biochemical, turbidity, single point, plate reader | Protein disulfide-isomerase (Homo sapiens), P07237 | PDI insulin aggregation turbidity, A650, 90 min | inhibition, % at 10 µM | 350,000 tested, 0.052% active | AID 588391, 2011;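 active = mean inhibition across replicates of 30% or more, whatever share of single replicates reach that level; inconclusive = mean inhibition below 30% while every single replicate reaches 30%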
ERp5 inh – inhibitors of ERp5-driven insulin aggregation, primary screen, biochemical, turbidity, absorbance 650 nm, single point. Protein disulfide-isomerase A6 (Homo sapiens), Q15084. 90 min. inhibition, % at 9.99 µM. 350,000 tested, 0.05% active. AID 651711, 2012;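 active = mean replicate inhibition above about 25%, with every replicate also reaching it, limit read from the data, passing the limit was not always enough; inconclusive = only one of those two criteria met; inactive = neither criterion met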
Rtt109 HAT inh – inhibitors of C. albicans Rtt109/Vps75 HAT, primary screen, biochemical, ThioGlo CoA-SH fluorescence, plate reader. Histone acetyltransferase RTT109 (Candida albicans (strain SC5314 / ATCC MYA-2876)), …. purified Rtt109/Vps75, 4 h. inhibition, % at 34.9 µM. 330,000 tested, 0.16% active. AID 540336, 2011;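 active = inhibition of at least 50% in every replicate; inconclusive = best replicate reaches 50% inhibition but some replicates fall short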
Target sequence (Q5AAJ8 whole entry, looked up): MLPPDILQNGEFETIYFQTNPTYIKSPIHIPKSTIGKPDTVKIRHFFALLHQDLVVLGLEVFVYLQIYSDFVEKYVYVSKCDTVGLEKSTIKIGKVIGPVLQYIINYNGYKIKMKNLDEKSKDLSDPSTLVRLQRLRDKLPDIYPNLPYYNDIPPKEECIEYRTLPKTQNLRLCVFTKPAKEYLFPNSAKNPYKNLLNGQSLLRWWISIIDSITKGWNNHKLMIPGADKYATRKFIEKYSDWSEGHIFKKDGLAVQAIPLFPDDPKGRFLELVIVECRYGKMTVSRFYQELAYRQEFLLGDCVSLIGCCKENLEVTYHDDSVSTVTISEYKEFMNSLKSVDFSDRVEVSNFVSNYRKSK
Each line names hits and unclear results; the compound was inactive in the other large screens; ! = a repeat was not active.

C[C@H]1CN([C@@H](C)CO)C(=O)c2cc(C#CC3CCCCC3)cnc2O[C@@H]1CN(C)C(=O)Nc1ccccc1	SIRT5 inh 15 (no result: PDI inh, Rtt109 HAT inh)
COc1ccc(NC(=O)N(C)C[C@@H]2Oc3ccc(NC(=O)NC4CCCCC4)cc3CC(=O)N([C@H](C)CO)C[C@H]2C)cc1	none (no result: PDI inh, Rtt109 HAT inh)
CCCNC(=O)N1C[C@@H](O)COC[C@H]2O[C@H](CC(=O)NCc3ccncn3)CC[C@@H]21	none (no result: PDI inh, Rtt109 HAT inh)
C[C@@H]1CCCCO[C@@H](CN(C)C(=O)CCC(F)(F)F)[C@@H](C)CN([C@H](C)CO)C(=O)c2cc(NS(=O)(=O)c3ccc(Cl)cc3)ccc2O1	none (no result: PDI inh, Rtt109 HAT inh)
C[C@@H]1CN([C@@H](C)CO)C(=O)c2cc(C#CC3CCCC3)cnc2O[C@H]1CN(C)C(=O)C1CC1	DENV2 CPE rescue 28 (no result: PDI inh, Rtt109 HAT inh)
COCC(=O)Nc1ccc2c(c1)OC[C@@H](C)N(CC1CC1)C[C@H](C)[C@@H](OC)CN(C)C2=O	none (no result: PDI inh, Rtt109 HAT inh)
CO[C@H]1CN(C)C(=O)c2cc(NC(=O)c3cnccn3)ccc2OC[C@H](C)NC[C@H]1C	DENV2 CPE rescue 26.8 (no result: PDI inh, Rtt109 HAT inh)
CC(C)Oc1ccc(S(=O)(=O)N2CCOCC2)cc1NC(=O)c1cc([N+](=O)[O-])ccc1N1CCOCC1	DENV2 CPE rescue 72
Cc1noc(C)c1NC(=O)Nc1ccc2c(c1)CC(=O)N([C@@H](C)CO)C[C@@H](C)[C@@H](CN(C)S(=O)(=O)c1cccs1)O2	DENV2 CPE rescue 36 (no result: PDI inh, Rtt109 HAT inh)
O=C(COC(=O)CCC(=O)c1cccs1)NCc1ccccc1	none
CCCNC(=O)N1[C@@H](CO)[C@@H](c2ccccc2)C12CN(C(=O)CC1CC1)C2	none (no result: PDI inh, Rtt109 HAT inh)
C[C@@H]1CN([C@@H](C)CO)C(=O)c2c(c3ccccc3n2C)-c2ccccc2CO[C@@H]1CN(C)Cc1ccc2c(c1)OCO2	SIRT5 inh 20 (no result: PDI inh, Rtt109 HAT inh)
O=C(N[C@H]1C=C[C@@H](CC(=O)N2CCc3ccccc3C2)O[C@H]1CO)C1CCOCC1	none (no result: PDI inh, Rtt109 HAT inh)
Cc1cc(N2C(=O)C(O)=C(C(=O)c3ccco3)C2c2cccc(O)c2)no1 (stereo not given)	none
CCCNC(=O)N1CC2(CCN(C(=O)COC)CC2)c2c(n(C)c3cc(OC)ccc23)[C@@H]1CO	DENV2 CPE rescue 70 (no result: SIRT5 inh, PDI inh, ERp5 inh, Rtt109 HAT inh)
CNC[C@@H]1Oc2ccc(NS(=O)(=O)c3ccc(OC)cc3)cc2CC(=O)N([C@H](C)CO)C[C@H]1C	none (no result: PDI inh, Rtt109 HAT inh)
C[C@@H]1CCCCO[C@H](CN(C)S(=O)(=O)c2cccs2)[C@@H](C)CN([C@H](C)CO)C(=O)c2cc(NS(=O)(=O)c3ccccc3)ccc2O1	DENV2 CPE rescue inconclusive (no result: PDI inh, Rtt109 HAT inh)
CCN1C(=NCc2ccccc2)N[C@@H](c2ccccc2)[C@H](C(=O)OC)[C@H]1C	none (no result: SIRT5 inh)
COCC(=O)Nc1ccc2c(c1)OC[C@@H](C)N(Cc1cc(-c3ccccc3)on1)C[C@@H](C)[C@H](OC)CN(C)C2=O	none (no result: SIRT5 inh, PDI inh, Rtt109 HAT inh)
CCC(=O)Nc1ccc2c(c1)OC[C@@H](C)N(Cc1cccnc1)C[C@H](C)[C@@H](OC)CN(C)C2=O	DENV2 CPE rescue 48 (no result: PDI inh, Rtt109 HAT inh)
COCC(=O)Nc1ccc2c(c1)C(=O)N(C)C[C@@H](OC)[C@H](C)CN(Cc1ccccn1)[C@H](C)CO2	SIRT5 inh 23 (no result: PDI inh, Rtt109 HAT inh)
CC=Cc1ccc2n(c1=O)C[C@H]1[C@H](CO)[C@@H](C(=O)NCCCN3CCOCC3)N(C)[C@@H]21 (mixture of isomers)	none (no result: PDI inh, Rtt109 HAT inh)
CCOC(=O)C(=C1Nc2ccccc2N1)n1c(-c2cnccn2)nc2ccccc21	DENV2 CPE rescue 57 (no result: SIRT5 inh, PDI inh, Rtt109 HAT inh)
CC(=O)NC[C@@H]1[C@H](c2ccc(-c3ccccc3)cc2)[C@H](CO)N1C(=O)C1CC1	DENV2 CPE rescue 76 (no result: PDI inh, Rtt109 HAT inh)
O=c1cc(-c2cccc(F)c2)[nH]c2ccccc12	DENV2 CPE rescue 36.0
COCC(=O)N1C[C@@H]2[C@H](c3ccccc31)[C@H](CO)N2Cc1cc(F)ccc1F	SIRT5 inh 20 (no result: PDI inh, Rtt109 HAT inh)
O=C(C[C@@H]1C[C@H]2c3cc(NC(=O)Nc4ccccc4)ccc3O[C@H]2[C@H](CO)O1)NCc1ccccc1	none (no result: PDI inh, Rtt109 HAT inh)
CCS(=O)(=O)N1CCC2(CC1)CN(C(=O)Nc1c(C)noc1C)[C@@H](CO)c1[nH]c3cc(OC)ccc3c12	none (no result: PDI inh, Rtt109 HAT inh)
COC(=O)/C=C/c1cnc[nH]1	DENV2 CPE rescue 51 (no result: SIRT5 inh)
C[C@H](CO)N1C[C@H](C)[C@@H](CN(C)C(=O)NC2CCCCC2)Oc2ccc(NS(=O)(=O)c3ccc(F)cc3)cc2CC1=O	none (no result: PDI inh, Rtt109 HAT inh)
CCC/C(=C1/c2ccccc2C(=O)N1c1ccccc1)c1ccc(O[C@@H]2CCCCO2)cc1	DENV2 CPE rescue 37
C[C@H]1CN([C@@H](C)CO)C(=O)Cc2cc(NC(=O)C3CCCCC3)ccc2O[C@H]1CN(C)S(=O)(=O)c1ccc(Cl)cc1	none (no result: PDI inh, Rtt109 HAT inh)
COCCN1Cc2cccc(C(=O)Nc3ccc(-c4nc5ccccc5[nH]4)cc3)c2C1=O	Rtt109 HAT inh 55 (no result: SIRT5 inh, DENV2 CPE rescue, ERp5 inh)
N[C@@H](Cc1cc(I)c(O)c(I)c1)C(=O)O	SIRT5 inh 33
CCOC(=O)c1sc2nc(C)cc(C)c2c1N	none (no result: SIRT5 inh, DENV2 CPE rescue, ERp5 inh)
COc1ccc(S(=O)(=O)Nc2ccc3c(c2)C(=O)N([C@H](C)CO)C[C@@H](C)[C@@H](CN(C)CC2CC2)O3)cc1	none (no result: PDI inh, Rtt109 HAT inh)
C=CCOC(=O)C1=C[C@@H](c2ccc(C(F)(F)F)cc2)[C@H](CCCO)[C@@H](OCC)O1	DENV2 CPE rescue 36!
C[C@@H]1CN([C@H](C)CO)C(=O)c2cc(NS(=O)(=O)c3ccc(Cl)cc3)ccc2O[C@@H](C)CCCCO[C@H]1CN(C)Cc1ccc2c(c1)OCO2	none (no result: PDI inh, Rtt109 HAT inh)
COC(=O)CN(c1cc(Cl)ccc1OC)S(=O)(=O)c1ccc(OC)c(OC)c1	DENV2 CPE rescue 61
O=C1NN(c2ccc(Cl)cc2)C(=O)/C1=C\c1ccc(-c2cccc(C(=O)O)c2)o1	SIRT5 inh 28
C[C@@H]1CN([C@@H](C)CO)C(=O)c2cc(NC(=O)C3CCCCC3)ccc2O[C@@H](C)CCCCO[C@@H]1CN(C)S(=O)(=O)c1ccc(Cl)cc1	SIRT5 inh 18 (no result: PDI inh, Rtt109 HAT inh)
COc1ccc(S(=O)(=O)N(C)C[C@@H]2Oc3ncc(-c4ccncc4)cc3C(=O)N([C@@H](C)CO)C[C@@H]2C)cc1	DENV2 CPE rescue 51 (no result: PDI inh, Rtt109 HAT inh)
Cc1ccccc1S(=O)(=O)N1CCCCN2[C@H](CO)[C@H](c3ccc(-c4ccccc4)cc3)[C@H]2C1	SIRT5 inh 17 (no result: PDI inh, Rtt109 HAT inh)
COc1ccc2c3c(n(C)c2c1)[C@@H](CO)N(Cc1ccncc1)CC31CCN(C(=O)C2CCC2)CC1	none (no result: PDI inh, Rtt109 HAT inh)
O=C(C[C@@H]1CC[C@H](NC(=O)c2ccc3c(c2)OCO3)[C@@H](CO)O1)NC1Cc2ccccc2C1	none (no result: PDI inh, Rtt109 HAT inh)
CCOC(=O)Cc1csc(NC(=O)c2ccc(C)cc2)n1	none
Cc1ccc(S(=O)(=O)N2C[C@@H](O)COC[C@H]3O[C@@H](CC(=O)NCCN4CCCCC4)CC[C@@H]32)cc1	DENV2 CPE rescue 67.2 (no result: PDI inh, Rtt109 HAT inh)
COc1ccc(Cl)c2sc(N3CCN(C(=O)c4ccco4)CC3)nc12	DENV2 CPE rescue 104
Cc1ccc(S(=O)(=O)Nc2ccc3c(c2)CC(=O)N([C@@H](C)CO)C[C@H](C)[C@H](CN(C)Cc2ccc(-c4ccccc4)cc2)O3)cc1	SIRT5 inh 18, DENV2 CPE rescue inconclusive (no result: PDI inh, Rtt109 HAT inh)
COc1ccc(-c2ccccc2)cc1NC(=O)[C@@H]1O[C@H](CO)[C@H](O)[C@H](O)[C@H]1O	DENV2 CPE rescue 32 (no result: SIRT5 inh, Rtt109 HAT inh)
Oc1ccc(/C=C/c2nc(-c3ccccc3O)n(-c3ccccc3)n2)cc1	PDI inh 48 (no result: SIRT5 inh, DENV2 CPE rescue, ERp5 inh)
